The structures appear in SMILES notation. Calls of active or inactive are those of the source.

One experiment can be described thus: growth of efflux-deficient E. coli DRC39 – strain DRC39, OD650, 48 h, E. coli filamentation inducers, primary screen (AID 1179).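 Note: screen aims at cell division blockers that make cells filament.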 The conditions noted are these: E. coli DRC39 delta-acrAB growth, higher = more signal, called active from +8 up or from −8 down.
Turning to `[N-]=[N+]=Nc1ccccc1[C@@H]1OC(c2ccc(OCCCO)cc2)=N[C@]1(Cc1ccccc1)C(=O)NCC(O)CO` (stereo partly specified), the z-score is 0.783 (inactive). With `[N-]=[N+]=Nc1ccccc1C[C@]1(C(N)=O)N=C(c2ccc(OCCCO)cc2)O[C@H]1c1ccccc1N=[N+]=[N-]`, the z-score was -0.142 (inactive).

On to `C[C@@H]1NC(=O)[C@@]23C(=O)N[C@@H](Cc4ccccc4)C2[C@H](C)[C@@]2(C)O[C@H]2C3/C=C/C/C=C\CNC(=O)[C@@H]2CCCN2C1=O` (stereo partly specified), for which the z-score was -0.188 (inactive). Same read-out and setting: then `COCCCNC(=O)[C@]1(CCS(=O)(=O)c2ccccc2)N=C(c2ccc(OCCCO)cc2)O[C@@H]1c1ccccc1N=[N+]=[N-]`, with 0.0059 (inactive); and `O=C1OCCC/C=C\[C@H]2OC34C=CCN(CCN5CCOCC5)C(=O)[C@H]3N(CCCCCCO)C(=O)[C@@H]4C12` (stereo partly specified), with 0.547 (inactive).

Another experiment is described as follows: viability profiling in RPMI8226 myeloma cells – cell-based, resazurin fluorescence, basal, 24 h, PK04 Diversity Set, profiling panel (AID 1180).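 Note: RPMI8826 multiple myeloma cell line at 5000 cells per well; test concentration not given here.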 The settings on record: higher = more signal.
In turn, `[N-]=[N+]=NCc1ccccc1C[C@@]1(C(=O)N2CCCCC2)N=C(c2ccc(OCCCO)cc2)O[C@@H]1c1ccccc1` displayed a z-score of -4.9. Turning to `O=C1O[C@@H](c2ccccc2)[C@@H](c2ccccc2)N2[C@@H](c3ccc(OCCO)cc3)[C@]3(C(=O)Nc4ccccc43)[C@@H](C(=O)O)[C@H]12`, the z-score came to 0.441. On the same count and under the same terms, then `CC(CO)N1C(=O)[C@@H]2[C@H]3C(=O)OCC=C[C@H]3OC23C=CCN(C(C)(C)C)C(=O)[C@@H]13` (stereo partly specified), with -0.794; and `CN1C(=O)C2C=CC(C(O)c3cccc4ccccc34)N(N3CCCCC3)C2C1=O` (stereo unspecified), with -1.74; and `CN(C)C(=O)[C@]1(CCS(=O)(=O)c2ccccc2)N=C(c2ccc(OCCCO)cc2)O[C@@H]1c1ccccc1N=[N+]=[N-]`, with -1.01. The same measure, in the same setting: to `COC(=O)[C@@]1(Cc2ccc(F)cc2)[C@H]2c3cc(C(=O)N4CCCC4)n(CCc4ccc(O)c(O)c4)c3C[C@H]2CN1C(=O)c1ccccc1` belongs -0.795; to `CN(C)CCCNC(=O)[C@@]1(c2ccc([N+](=O)[O-])cc2)CC(=O)N(CC23CC4CC(CC(C4)C2)C3)[C@@H]1c1ccc(CO)cc1I`, -6.63; to `Cc1cc(C)c(C(O)C2C=CC3C(=O)NC(=O)C3N2Nc2ccc(Cl)cc2Cl)c(C)c1` (stereo unspecified), -1.81. Same read-out and setting: then `COCCOC(=O)N1C(=O)[C@@]2(c3cc(C#CC4=CCCCC4)ccc31)[C@H](c1ccc(OCCO)cc1)N1[C@H](c3ccccc3)[C@H](c3ccccc3)OC(=O)[C@H]1[C@@H]2C(=O)N1CCN(c2ncccn2)CC1`, with 0.621; and `C=CCC(OC(C)=O)[C@@H]1[C@@H](N(Cc2ccc(-c3ccccc3)cc2)C(=O)Cc2ccc(F)cc2)c2cc(OCCCO)ccc2N1C(=O)Cc1ccc(OC)cc1` (stereo partly specified), with -0.103. The compound `COC(=O)[C@@]1(Cc2ccc(OC)cc2)[C@H]2c3cc(C(=O)N(C)C)n(C[C@H](O)CO)c3C[C@H]2CN1C(=O)c1ccccc1` displayed a z-score of -1.95. In the case of `Cn1cccc1C(O)C1C=CC2C(=O)NC(=O)C2N1Nc1ccc(Cl)cc1Cl` (stereo unspecified), the z-score was -1.98. Same read-out and setting: then `COc1ccc([Si](C)(C)[C@@H]2[C@@H](CC(=O)N(CCO)Cc3ccccc3)O[C@]3(C(=O)N(Cc4cccc(N5C(=O)c6cccc7cccc5c67)c4)c4ccccc43)[C@H]2C)cc1`, with -1.27; and `Cc1ccc(S[C@]2(C(=O)NCC(F)(F)F)CC(=O)N(Cc3ccccc3C(F)(F)F)[C@@H]2c2ccc(CO)cc2I)cc1`, with -1.15; and `CCOc1cc(C(O)C2C=CC3C(=O)N(c4ccccc4)C(=O)C3N2Nc2ccc(C#N)cc2)ccc1O` (stereo unspecified), with -1.4. Same read-out and setting: to `COCCOC(=O)N1C(=O)[C@@]2(c3ccccc31)[C@H](C(=O)N1CCN(c3ncccn3)CC1)[C@H]1C(=O)O[C@H](c3ccccc3)[C@H](c3ccccc3)N1[C@@H]2c1ccc(O)cc1` belongs 0.434; to `CCCC[C@@H]1C[C@H]1[C@@H](NC(=O)c1cccs1)c1ccc(C(F)(F)F)cc1`, -0.601. Same read-out and setting: to `COC(=O)c1ccc([C@H](NC(=O)c2ccco2)[C@]2(C)C[C@H]2C2CCCCC2)cc1` belongs -2.26; to `O[C@@H](Cc1ccccc1)[C@@H](/C=C/C1CC1)N(CC#Cc1ccccc1)Cc1cccc(Cl)c1`, 2.06; to `N#Cc1ccc(C(O)C2C=CC3C(=O)N(c4ccccc4)C(=O)C3N2Nc2ccccc2)cc1` (stereo unspecified), -0.196. Take `CC(C)N1C(=O)c2ccccc2[C@@H](C(=O)NC2CC2)[C@@H]1c1ccc(CO)cc1`: the z-score is 0.417. Same read-out and setting: to `COC(=O)c1nc2oc1CC[C@@H](CO)NC(=O)N(C)Cc1cnnn1C[C@H](Cc1ccccc1)NC2=O` belongs 1.47; to `C=CCNC(=O)[C@@H]1[C@H]2C(=O)O[C@H](c3ccccc3)[C@H](c3ccccc3)N2[C@H](c2ccc(O)cc2)[C@@]12C(=O)N(C(=O)OCCOC)c1ccc(C#CC3(O)CCCCCC3)cc12`, 0.196; to `O=C1C=C(c2ccccc2)C(=O)c2ccc([C@H]3Oc4ccccc4S(=O)(=O)N4CCC[C@@H]34)cc21`, -5.86. The same measure, in the same setting: then `C=C(COC)/C(=C/C[C@H](OC(C)=O)c1ccc(OCCO)cc1)c1cc(C(=O)OC)ccc1OC`, with 1.46; and `CC(C)[Si](C#C[Si](C(C)C)(C(C)C)C(C)C)(O[C@H](C)c1cn([C@H](CO)Cc2ccccc2)nn1)C(C)C`, with 1.04; and `CC1CC/C=C\[C@H]2OC34C=CCN(C(C)C)C(=O)[C@H]3N(CCCCCCO)C(=O)[C@@H]4C2C(=O)O1` (stereo partly specified), with 2.06.

Compound `CC1CC/C=C\[C@H]2OC34C=CCN(c5ccc(Cl)cc5)C(=O)[C@H]3N(CCCCCO)C(=O)[C@]4(C)C2C(=O)O1` (stereo partly specified) had a z-score of 0.0738.

Take `COCCCNC(=O)[C@@]1(Sc2ccc(C)cc2)CC(=O)N(C2CCCCC2)[C@@H]1c1ccc(CO)cc1`: the z-score was -0.577. Same read-out and setting: to `[N-]=[N+]=Nc1ccccc1[C@H]1OC(c2ccc(OCCCO)cc2)=N[C@@]1(Cc1ccccc1)C(=O)N1CCCCC1` belongs -4.52; to `CC(C)OC(=O)C=C1C[C@@H](c2ccc(C(F)(F)F)cc2)O[C@@H](c2ccc(C(F)(F)F)cc2)O1`, 0.0779.

Take `[N-]=[N+]=Nc1ccccc1[C@@H]1OC(c2ccc(OCCCO)cc2)=N[C@]1(Cc1ccccc1)C(=O)NCC(O)CO` (stereo partly specified): the z-score was -0.71. Same read-out and setting: to `[N-]=[N+]=Nc1ccccc1C[C@]1(C(N)=O)N=C(c2ccc(OCCCO)cc2)O[C@H]1c1ccccc1N=[N+]=[N-]` belongs -1.64; to `C[C@@H]1NC(=O)[C@@]23C(=O)N[C@@H](Cc4ccccc4)C2[C@H](C)[C@@]2(C)O[C@H]2C3/C=C/C/C=C\CNC(=O)[C@@H]2CCCN2C1=O` (stereo partly specified), -0.0461. On the same count and under the same terms, to `COCCCNC(=O)[C@]1(CCS(=O)(=O)c2ccccc2)N=C(c2ccc(OCCCO)cc2)O[C@@H]1c1ccccc1N=[N+]=[N-]` belongs -0.998; to `O=C1OCCC/C=C\[C@H]2OC34C=CCN(CCN5CCOCC5)C(=O)[C@H]3N(CCCCCCO)C(=O)[C@@H]4C12` (stereo partly specified), 0.56.

The values above are taken from PubChem BioAssay.
